Results as given in the supplement of paper PMC7156485.

Each molecule was assayed on HCC1569 (assay: H1.0 immunofluorescence intensity relative to DMSO (% of DMSO); higher = stronger H1.0 induction, active = 140 or more). Settings: concentration: 10 µM; 24 h.
Method in brief: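 In 384-well plates holding 800 HCC1569 or TDF cells per well in RPMI with 10% FBS, compounds were tested at 10 µM for 24 h at 37 °C in triplicate. Fixation used 3.7% formaldehyde. Staining used a rabbit anti-H1.0 antibody with an AlexaFluor 647 secondary, plus DAPI. Each value, H1.0 nuclear intensity or cell number, is a median of replicates shown as percent of the plate control, and HCC1569 values were smoothed for positional effects.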
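Further: TDF is a line of transformed human dermal fibroblasts of mesenchymal origin.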

H1.0 immunofluorescence intensity, inactive:
CSc1nc(-c2ccnc(NC(C)c3ccccc3)c2)c(-c2ccc(F)cc2)[nH]1 (stereo unspecified) [p38 MAP Kinase Inhibitor III] 113
CC(C)NCC(O)COc1ccc(CCOCC2CC2)cc1.Cl (stereo unspecified) [Betaxolol.HCl] 102
O=C(O)CO.[NH2-].[NH2-].[Pt+2] [Nedaplatin] 104
CCCc1c(OCCCCc2nn[nH]n2)ccc(C(C)=O)c1O 105
Cl.NC(CO)C(=O)NNCc1ccc(O)c(O)c1O (stereo unspecified) [Benserazide hydrochloride] 96.3
CCCCCCCCC=CCCCCCCCCCCC(=O)O [12(Z) Heneicosenoic acid] 115
CC1(C)C(=O)N(CCN2CCC(C(=O)c3ccc(F)cc3)CC2)c2ccccc21.Cl [LY-310,762 hydrochloride] 95.7
CN(C)CCCN1c2ccccc2Sc2ccc(Cl)cc21.Cl [Chlorpromazine.HCl] 113
O=C1Nc2ccc(Cl)cc2C(C#CC2CC2)(C(F)(F)F)O1 (stereo unspecified) [Efavirenz] 111
N[C@H](CO)C(=O)O [D-Serine] 102
NCC(O)c1ccc(O)c(O)c1.O=C(O)C(O)C(O)C(=O)O (stereo not drawn) [L(-)-Norepinephrine bitartrate] 94.6
COc1ccc(S(=O)(=O)Nc2nc(-c3cccc([N+](=O)[O-])c3)cs2)cc1OC 97.7
CC(=O)OC1CCC2(C)C(C1)C(OC(C)=O)CC1C2CC2C3CN4CC(C)CCC4C(C)C3CCC21O (stereo unspecified) [Diacetylkorseveriline] 95.1
CN1CCN(c2nc3cc(C(F)(F)F)ccc3n3cccc23)CC1.O=C(O)C=CC(=O)O 113
CC(C)(ON=C(C(=O)NC1C(=O)N2C(C(=O)[O-])=C(C[n+]3ccccc3)CSC12)c1csc(N)n1)C(=O)O (stereo unspecified) [Ceftazidime] 108
CNC(=O)C1OC(n2cnc3c(NCc4ccc(N)cc4)ncnc32)C(O)C1O (stereo unspecified) 90.6
C[N+](C)(C)CCC(=O)c1cccc2ccccc12.[I-] [2-(alpha-Naphthoyl)ethyltrimethylammonium iodide] 91.6
CN(C)CCC(c1ccc(Br)cc1)c1ccccn1.O=C(O)C=CC(=O)O (racemic) 94.6
COc1ccc(CN2CCN(C(c3ccc(F)cc3)c3ccc(F)cc3)CC2)c(OC)c1OC [Lomerizine] 105
Nc1c2c(nc3ccccc13)CCCC2O.O=C(O)C=CC(=O)O (stereo unspecified) [Hydroxytacrine] 101
CCC1OC(=O)C(C)C(OC2CC(C)(OC)C(O)C(C)O2)C(C)C(OC2OC(C)CC(N(C)C)C2O)C(C)(OC)CC(C)C(=O)C(C)C(O)C1(C)O (stereo unspecified) [Clarithromycin] 94.6
CC(C)=CCCC(C)=CCCC(C)=CCSc1ccccc1C(=O)O [Farnesylthiosalicylic acid] 94.5
COc1ccc2c(c1)CC[C@@H]1[C@@H]2CC[C@]2(C)[C@@H](NCCCCCCN3C(=O)C=CC3=O)CC[C@@H]12.O 107
C#CCN(C)Cc1ccccc1.Cl [Pargyline hydrochloride] 101
CC1(COc2ccc(CC3SC(=O)NC3=O)cc2)CCCCC1 (stereo unspecified) [Ciglitizone] 90.5
CC(C)C[C@H](NC(=O)C(O)[C@H](N)Cc1ccc([N+](=O)[O-])cc1)C(=O)O.Cl (stereo partly specified) 93.9
CC(=O)SCC(Cc1ccccc1)C(=O)NCC(=O)OCc1ccccc1 (stereo unspecified) [Racecadotril] 104
CC(C)(C)NCC(O)c1ccc(O)c(CO)c1.CC(C)(C)NCC(O)c1ccc(O)c(CO)c1.O=S(=O)(O)O (stereo unspecified) [Albuterol hemisulfate] 107
COC1(C2=NCCN2)COc2ccccc2O1.Cl (stereo unspecified) 102
Cn1c(NCCN(CCO)CCCc2ccc([N+](=O)[O-])cc2)cc(=O)n(C)c1=O [Nifekalant] 100
CCCCCCCCCCCCCC(=O)O [Tetradecanoic acid] 102
